Growth data for 14 compounds are collected here from PubChem BioAssay (NCI).

The structures appear in SMILES notation. About 83,000 compounds went through this panel and 20% of them were active in at least one assay; those are over-represented in the sample as a whole.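 Testing used 96-well plates and a 48-hour single-concentration exposure. Example: -40 means 40% of the starting cells died.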 Values without a mark were called inactive. The source made the active and inactive calls. Rule for the calls: active = growth percent below 10; inactive = the rest.

The test concerns HL-60(TB) leukemia. As to the kind of experiment: NCI-60 one-dose screen, 48 h (100 = growth as untreated, 0 = no growth, -100 = all killed). As to conditions: 10 µM unless noted.

On to `COc1c(C)c2c(c(O)c1C/C=C(\C)CCC(=O)O)C(=O)OC2`, for which the growth was 45.6%.
The value for `COc1cnc2c(c1)C(=O)c1c-2n(CCCN2CCC(N)CC2)c(=O)c2cc([N+](=O)[O-])ccc12` was 44.3%; that for `N=c1c2c(-c3ccccc3)c(-c3ccccc3)oc2ncn1NC(=O)c1cccnc1` was 99.7%; that for `CCOC(=O)c1cc(C(=O)c2ccc(Br)cc2)n2ccc(/C=C/c3cc[n+](CC(=O)c4ccc(OC)cc4)cc3)cc12` was 58.1%.
In the case of `COc1ccc(-c2cc(-c3ccccc3)nc(NCCNc3ccnc4cc(Cl)ccc34)n2)cc1`, the growth is -58.7% (active).
The value for `CCC1(C)OC(=O)NC1=O` (centres undefined) was 112%.
Turning to `O=c1c(Cc2ccc(F)cc2)cc(-c2ccccc2)nn1C/C(=N/O)c1ccccc1`, the growth is 24.8%.
The value for `COc1ccc(CNC(=O)c2c(C)n([O-])c3ccccc3[n+]2=O)cc1` was 101%; that for `COc1ccc(C2=Nn3c(nnc3-c3cc(Cl)cc(Cl)c3Cl)SC2)cc1` was -32% (active).
Next, `O=C1CC(c2nc3ccccc3[nH]2)CN1C1CCCCC1` (centres undefined): 101%.
As for `O=C(Nc1cccc(Cl)c1)Nc1ncc(CCNc2ncnc3ccsc23)s1`, the growth is 8.72% (active).
Next, `CC(C)CSc1nc(-c2ccc(F)cc2)c(C#N)c(N2CCCCC2)n1`: 101%; `CC(C)[C@@H](C)/C=C/[C@@H](C)[C@H]1CCC2=C3C=CC4=CC(=O)CC[C@]4(C)[C@H]3CC[C@@]21C`: 93.9%.
The value for `O=C(O)c1cn(C2CC2)c2cc(N3CCN(C(=O)C[n+]4cccc5ccccc54)CC3)c(F)cc2c1=O` was 99.1%.
